Assay results reported in PubChem BioAssay (NCI).
Compounds without any hit were thinned out: in the full panel of roughly 83,000, 20% have a hit.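 Note: values are percent growth. 100 is the growth of untreated cells, values between 100 and 0 indicate rising inhibition; between -100 and 0 indicates cell death.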 Values without a mark were called inactive. The source made the active and inactive calls. How the source made its calls: active means growth percent below 10; inactive means the rest.

Tests used:
Experiment in all cases: NCI-60 one-dose screen, 48 h (100 = growth as untreated, 0 = no growth, -100 = all killed)
Settings in all cases: 10 µM unless noted
[1] = test system: RPMI-8226 leukemia
[2] = test system: OVCAR-8 ovarian
[3] = test system: OVCAR-5 ovarian
[4] = test system: OVCAR-4 ovarian
[5] = test system: SK-OV-3 ovarian
[6] = test system: IGROV1 ovarian
[7] = test system: OVCAR-3 ovarian
[8] = test system: HS 578T breast
[9] = test system: NCI/ADR-RES ovarian
[10] = test system: T-47D breast
[11] = test system: BT-549 breast
[12] = test system: MDA-MB-435 melanoma
[13] = test system: SW-620 colon
[14] = test system: MCF7 breast
[15] = test system: HCT-116 colon
[16] = test system: HCC-2998 colon
[17] = test system: KM12 colon

| Compound | growth [1] | growth [2] | growth [3] | growth [4] | growth [5] | growth [6] | growth [7] | growth [8] | growth [9] | growth [10] | growth [11] | growth [12] | growth [13] | growth [14] | growth [15] | growth [16] | growth [17] |
| --- | --- | --- | --- | --- | --- | --- | --- | --- | --- | --- | --- | --- | --- | --- | --- | --- | --- |
| N#CC1=C(N)Oc2c(ccc3ccccc23)C1c1ccccc1Cl (configuration not stated) | 30.1% | 7.5% (active) | 38.8% | 42.2% | 59.3% | 24.9% | 5.72% (active) | 16.8% | -0.548% (active) | 66.5% | 20.7% | -41.2% (active) | 21.9% | 16.8% | 11.9% | 17.7% | 12.8% |
| Oc1ccc(C2c3ccccc3Oc3ccccc32)c2cccnc12 | 28.8% | 7.16% (active) | 44.9% | 30.6% | 31.4% | 20.4% | 56.5% | 77.6% |  | 31.1% | 29.3% | 27.3% | 23.5% | 17.4% | 20.1% | 35.4% |  |
| CN1CCN(CCNc2nccc(-c3c(-c4cccc(O)c4)nc4sccn34)n2)S1(=O)=O | 48.7% | 73.3% | 68.6% | 77.5% | 47.1% | 45.7% | 81.5% | 76.7% | 101% | 68.5% |  | 29.2% | 65.4% | 71.3% | 25.1% | 88% | 34.4% |
| C#CCNC(=O)[C@H](Cc1ccccc1)NC(=O)[C@]12CC[C@@H](C(=C)C)[C@@H]1[C@H]1CC[C@@H]3[C@@]4(C)CCC(=O)C(C)(C)[C@@H]4CC[C@@]3(C)[C@]1(C)CC2 | 38% |  | 87.1% | 81.6% | 84.7% | 89.1% | 62.9% | 85.1% | 79.8% | 49.8% | 104% | 85% | 64.8% | 56% | 35.3% | 80.8% |  |
| O=C1Nc2ccccc2/C1=C\c1c(-c2ccc(F)cc2)nc2ccccn12 | 94.8% | 86.8% | 77.5% | 83.9% | 62.7% | 57.1% | 62.1% |  | 35.4% | 60.6% | 69.6% | -21.1% (active) | 64.5% | 62.8% | 64.2% | 130% | 46.3% |
| N#CC(C#N)=Cc1cc2ccccc2nc1Oc1ccc(C(F)(F)F)cc1 | 3.66% (active) |  | 102% | 99.7% | 88.6% | 79.3% | 101% | 96.9% | 92.5% | 90.6% | 96.2% | 97% | 74.5% | 56.9% | 89.8% | 106% | 88.5% |
| CC(=O)O[C@@H]1C2CCC3C(CC[C@@]4(C)C3CC[C@@H]4C(C)N(C)C)[C@@]2(C)CC[C@@H]1NC(=O)C=C(C)C (some centres not stated) |  |  | 83.8% | -19.5% (active) | 65.4% | 37.8% | 0.951% (active) | 16% | 37.6% | -28% (active) | 26.4% | -47.4% (active) | -64.5% (active) | -16.9% (active) | -55% (active) | -23.5% (active) | 9.21% (active) |
| O=C1Nc2ccc(F)cc2/C1=C\c1c(-c2ccccc2)nc2ccccn12 | 86.5% | 74.7% | 73.7% |  | 80.7% | 47.6% | 66.4% | 71.8% | 38.1% | 61.8% | 65.9% | -10.1% (active) | 49.8% | 61.3% | 63.8% | 93.3% | 45.7% |
| C=CCn1c(-c2ccc(-c3nc4ccc(C)cc4[nH]3)cc2)n[nH]c1=S |  | 94.4% | 101% | 90.4% |  | 97.9% | 112% | 102% | 108% | 97.5% | 100% | 98.1% | 112% | 82.8% | 106% | 108% | 105% |
| COc1ccc(-c2cnc3c(-c4cccc5cnccc45)cnn3c2)cc1 | 40.8% | 41.8% | 96.1% | 36.4% | 68.6% | 83.5% | 73.4% |  | 56.3% | 22.8% | 50.1% | 62.9% | 60.7% | 78.7% | -15% (active) | 99.1% | 63.1% |
| O=C1Nc2ccccc2/C1=C\c1c(-c2ccccc2)nc2ccccn12 | 66% | 68.9% | 68.2% | 78.8% | 30.5% | 46.3% | 11.9% |  | -11.1% (active) | 38.1% | 45.3% | -42% (active) | 21.2% | 19.6% | 20.6% | 107% | 23.3% |
| COc1cc(C2=NN(C(C)=O)C(c3cc(OC)c(OC)c(OC)c3)C2)ccc1O (configuration not stated) | -27.5% (active) | 24.7% | 34% | 35.3% | 30.3% | 2.82% (active) | -51.9% (active) |  | -55.4% (active) | 45.6% | 23.1% | -76% (active) | 12.4% | 8.15% (active) | 6.96% (active) | -49.3% (active) | 2.51% (active) |
| COc1ccc(-c2nc(S(=O)(=O)c3ccccc3)c(S(=O)CC(=O)N3CCC(C)CC3)o2)cc1 (configuration not stated) | -14.6% (active) | 33.9% | 48% | 28.8% | 92.2% | 25.6% | -42.6% (active) | 77.7% |  | 15.6% | 33.5% | 57.2% | 1.06% (active) | 24.3% | -55.9% (active) | 90.6% | 68.1% |
| O=[N+]([O-])c1ccc(N=Nc2cc(S(=O)(=O)O)c3cccc(S(=O)(=O)O)c3c2O)cc1 | 104% | 108% | 113% | 114% | 102% | 72.8% | 121% | 130% |  | 108% | 105% | 86% | 112% | 97.7% | 97.7% | 112% | 118% |
| CCN1C(=O)N(CC)C2Nn3c(s/c(=C\c4ccc(OC)cc4)c3=O)=NC21 (configuration not stated) | 69.8% |  | 83.9% | 63.7% | 62.7% | 54.8% | 19.2% | 43.6% | 44.2% | 48.8% | 62.9% | -26.9% (active) | 25.5% | 21% | 29.4% | 95.7% | 37.8% |
| COc1ccc(CNCCN2C(=O)c3ccc4c5c(ccc(c35)C2=O)C(=O)N(CCNCc2ccc(OC)c(OC)c2OC)C4=O)c(OC)c1OC | -25% (active) | -9.78% (active) | -60.1% (active) | -94.1% (active) | 58% | -29.9% (active) | -42.8% (active) |  | -3.82% (active) | -18.4% (active) | -11.4% (active) | -48.2% (active) | -37% (active) | -67.1% (active) | 1.82% (active) | -79.5% (active) | -41.4% (active) |
| CSc1nc2sc3cccc(Cl)c3n2c(=N)c1C#N | 90.7% |  | 119% |  |  | 93.4% | 110% | 98.2% | 103% | 83.9% | 96.7% | 104% | 102% | 88.4% | 101% | 106% | 101% |
| N#CC(C(=O)/C(=N/NC(=O)c1ccccc1O)C(C#N)c1ccccc1)c1ccccc1 (configuration not stated) |  | 52.3% | 91.2% | 58.8% | 45.9% | 37.7% | 68.7% |  | 44.5% | 24.9% | 44.2% | 24.1% | 80.2% | 55.3% | 14.7% | 85.9% | 46.5% |
